Molecules are shown by their SMILES. The whole screen tested about 2,700 compounds, of which about 160 (5.9%) showed an effect of 50% or more. Shown is part of a subset that was picked to be rich in strong results.

The text below walks through data of ChEMBL document CHEMBL5606458, “ASAP - ZIKV NS2B-NS3 protease fluorescence single point” (2024).

The test addresses Nonstructural protein 3 (Zika virus) (UniProt A0A024AXB9).

Chain of Nonstructural protein 3 (Zika virus) (A0A024AXB9 as listed by the source): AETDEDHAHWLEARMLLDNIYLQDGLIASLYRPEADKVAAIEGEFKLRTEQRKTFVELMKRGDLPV

With `c1ccc2c([C@H]3CCN(C[C@H]4CCCOC4)C3)c[nH]c2c1`, the inhibition is, setting by setting: (PRVABC59, Concentration 49.5 uM, Number of replicates 2.0, Standard deviation 0.2718923543168702 %) 3%; (PRVABC59, Concentration 99.01 uM, Number of replicates 2.0, Standard deviation 1.3138002130824364 %) 7.93%; (PRVABC59, Concentration 198.0 uM, Number of replicates 2.0, Standard deviation 0.8779424567170888 %) 17.5%.

For the compound `CCn1ccnc(N2CC[C@H](c3c[nH]c4ccccc34)C2)c1=O`, the inhibition (PRVABC59, Concentration 49.5 uM, Number of replicates 2.0, Standard deviation 0.8076182483405395 %) was 8.04%; the inhibition (PRVABC59, Concentration 99.01 uM, Number of replicates 2.0, Standard deviation 0.7356695318349864 %) was 17.6%; the inhibition (PRVABC59, Concentration 198.0 uM, Number of replicates 2.0, Standard deviation 0.07734519898888803 %) was found to be 32.1%.

Turning to `OCc1cc(C2CCN(Cc3c[nH]c4ccccc34)CC2)no1`, the inhibition turned out to be 48.5% (PRVABC59, Concentration 49.5 uM, Number of replicates 2.0, Standard deviation 0.29821086957580095 %); 64.3% (PRVABC59, Concentration 99.01 uM, Number of replicates 2.0, Standard deviation 0.4460202044782944 %); 75.2% (PRVABC59, Concentration 198.0 uM, Number of replicates 2.0, Standard deviation 0.7494127761974186 %).

On to `CCC1CCN(Cc2c[nH]c3ccccc23)CC1`, for which the inhibition came out at 21.4% (PRVABC59, Concentration 49.5 uM, Number of replicates 2.0, Standard deviation 2.1085872748623196 %); 37.3% (PRVABC59, Concentration 99.01 uM, Number of replicates 2.0, Standard deviation 0.9763502903682051 %); 55.2% (PRVABC59, Concentration 198.0 uM, Number of replicates 2.0, Standard deviation 0.045944785323907715 %).

As to `c1ccc2c(CN3CCCCC3)c[nH]c2c1`, the inhibition reads like this: (PRVABC59, Concentration 49.5 uM, Number of replicates 2.0, Standard deviation 0.27567478108963184 %) 10.6%; (PRVABC59, Concentration 99.01 uM, Number of replicates 2.0, Standard deviation 0.4102311237715717 %) 22.8%; (PRVABC59, Concentration 198.0 uM, Number of replicates 2.0, Standard deviation 0.3445953308233743 %) 38%.

For `OC1CCN(Cc2c[nH]c3ccccc23)CC1`, the inhibition by setting is: (PRVABC59, Concentration 49.5 uM, Number of replicates 2.0, Standard deviation 2.7698787458435845 %) 5.44%; (PRVABC59, Concentration 99.01 uM, Number of replicates 2.0, Standard deviation 2.6829105784026894 %) 11.6%; (PRVABC59, Concentration 198.0 uM, Number of replicates 2.0, Standard deviation 2.633683059341965 %) 21.9%.

In turn, `NS(=O)(=O)c1ccc(C2CCN(Cc3c[nH]c4ccccc34)CC2)cc1` gave an inhibition (PRVABC59, Concentration 49.5 uM, Number of replicates 2.0, Standard deviation 0.10609946491696037 %) of 65%; an inhibition (PRVABC59, Concentration 99.01 uM, Number of replicates 2.0, Standard deviation 0.029644407368622425 %) of 80.2%; an inhibition (PRVABC59, Concentration 198.0 uM, Number of replicates 2.0, Standard deviation 0.031203503588737417 %) of 89.2%.

Consider `O=C(O)c1ccc(C2CCN(Cc3c[nH]c4ccccc34)CC2)cc1`, for which the inhibition turned out to be 10.8% (PRVABC59, Concentration 49.5 uM, Number of replicates 2.0, Standard deviation 0.6949576992221913 %); 22.8% (PRVABC59, Concentration 99.01 uM, Number of replicates 2.0, Standard deviation 0.3163616627681085 %); 37.7% (PRVABC59, Concentration 198.0 uM, Number of replicates 2.0, Standard deviation 0.22041520507002849 %).

On to `c1ccc(C2CCN(Cc3c[nH]c4ccccc34)CC2)nc1`, for which the inhibition (PRVABC59, Concentration 49.5 uM, Number of replicates 2.0, Standard deviation 1.1072658196883798 %) was 59.8%; the inhibition (PRVABC59, Concentration 99.01 uM, Number of replicates 2.0, Standard deviation 0.7753455634987777 %) turned out to be 75.2%; the inhibition (PRVABC59, Concentration 198.0 uM, Number of replicates 2.0, Standard deviation 0.5497459588871212 %) came to 86%.

On to `O=C1NCc2ccccc2C12CCNCC2`, for which the inhibition by setting is: (PRVABC59, Concentration 49.5 uM, Number of replicates 2.0, Standard deviation 1.3304043012280913 %) 0.782%; (PRVABC59, Concentration 99.01 uM, Number of replicates 2.0, Standard deviation 0.8986974193851874 %) 2.65%; (PRVABC59, Concentration 198.0 uM, Number of replicates 2.0, Standard deviation 5.074631109254522 %) 2.34%.

For the compound `CCn1ccnc(N2CC[C@H](C(C)(C)C)C2)c1=O`, the inhibition amounted to 4.07% (PRVABC59, Concentration 49.5 uM, Number of replicates 2.0, Standard deviation 2.222905543826298 %); 10.1% (PRVABC59, Concentration 99.01 uM, Number of replicates 2.0, Standard deviation 1.7617429882024038 %); 20.1% (PRVABC59, Concentration 198.0 uM, Number of replicates 2.0, Standard deviation 1.0233659428190776 %).

Regarding `COC[C@@H](C)CN1CC[C@H](c2c[nH]c3ccccc23)C1`, the inhibition by setting is: (PRVABC59, Concentration 49.5 uM, Number of replicates 2.0, Standard deviation 1.4380791310486918 %) 4.02%; (PRVABC59, Concentration 99.01 uM, Number of replicates 2.0, Standard deviation 1.4278249713933853 %) 8.28%; (PRVABC59, Concentration 198.0 uM, Number of replicates 2.0, Standard deviation 1.555996909462895 %) 14.7%.

Take `c1ccc2c(CN3CCC(c4ccn[nH]4)CC3)c[nH]c2c1`: the inhibition runs as follows: (PRVABC59, Concentration 49.5 uM, Number of replicates 2.0, Standard deviation 1.3620998271263447 %) 41.5%; (PRVABC59, Concentration 99.01 uM, Number of replicates 2.0, Standard deviation 0.5632518321987402 %) 58.4%; (PRVABC59, Concentration 198.0 uM, Number of replicates 2.0, Standard deviation 0.6599886276000965 %) 73.5%.

Take `c1ccc2c(CN3CCC(c4cnco4)CC3)c[nH]c2c1`: the inhibition amounted to 41.5% (PRVABC59, Concentration 49.5 uM, Number of replicates 2.0, Standard deviation 0.1050178081967768 %); 59.4% (PRVABC59, Concentration 99.01 uM, Number of replicates 2.0, Standard deviation 0.24613759530362114 %); 74.9% (PRVABC59, Concentration 198.0 uM, Number of replicates 2.0, Standard deviation 0.2970051325336013 %).

As to `COc1cccc(C2CCN(Cc3c[nH]c4ccccc34)CC2)c1`, the inhibition came out at 39.6% (PRVABC59, Concentration 49.5 uM, Number of replicates 2.0, Standard deviation 0.042125269324456455 %); 56.3% (PRVABC59, Concentration 99.01 uM, Number of replicates 2.0, Standard deviation 0.10921765735719036 %); 67.5% (PRVABC59, Concentration 198.0 uM, Number of replicates 2.0, Standard deviation 0.2075162463769664 %).

`c1cnc(C2CCN(Cc3c[nH]c4ccccc34)CC2)nc1`: the inhibition is 44.9% (PRVABC59, Concentration 49.5 uM, Number of replicates 2.0, Standard deviation 0.6038611636759568 %); 62.7% (PRVABC59, Concentration 99.01 uM, Number of replicates 2.0, Standard deviation 0.27239407040154384 %); 77.4% (PRVABC59, Concentration 198.0 uM, Number of replicates 2.0, Standard deviation 0.2641885847586549 %).

On to `c1cncc(C2CCN(Cc3c[nH]c4ccccc34)CC2)c1`, for which the inhibition by setting is: (PRVABC59, Concentration 49.5 uM, Number of replicates 2.0, Standard deviation 0.34229175267116285 %) 61.9%; (PRVABC59, Concentration 99.01 uM, Number of replicates 2.0, Standard deviation 0.300803069346615 %) 77.1%; (PRVABC59, Concentration 198.0 uM, Number of replicates 2.0, Standard deviation 0.06482927085509294 %) 87.7%.

Consider `CCc1cc(C)nc(C2CCN(Cc3c[nH]c4ccccc34)CC2)n1`, for which the inhibition is, setting by setting: (PRVABC59, Concentration 49.5 uM, Number of replicates 2.0, Standard deviation 0.9221110052573533 %) 41.8%; (PRVABC59, Concentration 99.01 uM, Number of replicates 2.0, Standard deviation 1.5508934318704077 %) 59.5%; (PRVABC59, Concentration 198.0 uM, Number of replicates 2.0, Standard deviation 1.118702788500296 %) 75.2%.

With `OC1(c2ccccc2)CCN(Cc2c[nH]c3ccccc23)CC1`, the inhibition reads like this: (PRVABC59, Concentration 49.5 uM, Number of replicates 2.0, Standard deviation 0.6104232594017089 %) 13%; (PRVABC59, Concentration 99.01 uM, Number of replicates 2.0, Standard deviation 0.9927585642556782 %) 22.8%; (PRVABC59, Concentration 198.0 uM, Number of replicates 2.0, Standard deviation 2.2070409642846154 %) 34.8%.

With `Cn1nccc1C1CCN(Cc2c[nH]c3ccccc23)CC1`, the inhibition by setting is: (PRVABC59, Concentration 49.5 uM, Number of replicates 2.0, Standard deviation 1.4229504354820093 %) 24.6%; (PRVABC59, Concentration 99.01 uM, Number of replicates 2.0, Standard deviation 1.2388422115932054 %) 38.2%; (PRVABC59, Concentration 198.0 uM, Number of replicates 2.0, Standard deviation 1.0765748217775348 %) 55.9%.

As to `c1ccc(COC2CCN(Cc3c[nH]c4ccccc34)CC2)cc1`, the inhibition was determined as 23.5% (PRVABC59, Concentration 49.5 uM, Number of replicates 2.0, Standard deviation 2.313702836748105 %); 39.6% (PRVABC59, Concentration 99.01 uM, Number of replicates 2.0, Standard deviation 1.2274106375778986 %); 58.3% (PRVABC59, Concentration 198.0 uM, Number of replicates 2.0, Standard deviation 0.262548566589399 %).

What is called inhibition is the change of the read-out against control, counted positive when it falls. Lower therefore signals a response near the control.
